This is part of a sample that, as a whole, favours compounds with a hit. Of some 83,000 tested, about 20% had one in any assay.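 Cell lines were cultured in 96-well plates, exposed to a single compound concentration, and assessed for percent growth 48 hours later.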 A number with no mark means an inactive call. Calls of active or inactive are those of the source. Rule for the calls: active = growth percent below 10; inactive = the rest.
Tests used:
Assay in all cases: NCI-60 one-dose screen, 48 h (100 = growth as untreated, 0 = no growth, -100 = all killed)
Details in all cases: 10 µM
NCI-H23 lung = system: NCI-H23 lung
NCI-H226 lung = system: NCI-H226 lung
NCI-H322M lung = system: NCI-H322M lung
HOP-62 NSCLC = system: HOP-62 NSCLC
NCI-H460 lung = system: NCI-H460 lung
NCI-H522 lung = system: NCI-H522 lung
A549/ATCC NSCLC = system: A549/ATCC NSCLC
786-0 renal = system: 786-0 renal
COLO 205 colon = system: COLO 205 colon
DU-145 prostate = system: DU-145 prostate
K-562 leukemia = system: K-562 leukemia
MALME-3M melanoma = system: MALME-3M melanoma
MDA-MB-231 breast = system: MDA-MB-231 breast
RXF 393 renal = system: RXF 393 renal
SF-268 CNS = system: SF-268 CNS
SF-295 CNS = system: SF-295 CNS
SF-539 CNS = system: SF-539 CNS
UACC-257 melanoma = system: UACC-257 melanoma
M14 melanoma = system: M14 melanoma
HCT-15 colon = system: HCT-15 colon

SMILES	growth (NCI-H23 lung)	growth (NCI-H226 lung)	growth (NCI-H322M lung)	growth (HOP-62 NSCLC)	growth (NCI-H460 lung)	growth (NCI-H522 lung)	growth (A549/ATCC NSCLC)	growth (786-0 renal)	growth (COLO 205 colon)	growth (DU-145 prostate)	growth (K-562 leukemia)	growth (MALME-3M melanoma)	growth (MDA-MB-231 breast)	growth (RXF 393 renal)	growth (SF-268 CNS)	growth (SF-295 CNS)	growth (SF-539 CNS)	growth (UACC-257 melanoma)	growth (M14 melanoma)	growth (HCT-15 colon)
CN1CC[C@@H](c2c(O)cc(O)c3c(=O)cc(-c4ccccc4Cl)oc23)[C@@H](O)C1	-13.3% (active)	11.8%	4.68% (active)	12.1%	5.19% (active)	-42.6% (active)	14.2%	13%	-51% (active)	1.56% (active)	-23.8% (active)	-68.9% (active)	13.4%	12.4%	9.12% (active)	7.54% (active)	-31.3% (active)	15.5%	-58.9% (active)	-26.7% (active)
O=C1Nc2ccc(Cl)cc2/C1=C\c1c(-c2ccc(Cl)cc2)nc2sc(C3CC3)nn12	67%	29.7%	61.3%	-0.353% (active)	51.4%	42.9%	56.4%	31.8%	71.9%	59.2%	76.1%	42%	43.7%	21.1%	34%	41.4%	8.81% (active)	63.2%	74.2%	77.6%
O=C(Nc1cccc(-n2cc(-c3ccncc3)c(-c3cc(O)cc(Cl)c3)n2)c1)Nc1ccc(Cl)c(C(F)(F)F)c1	10.5%	41.2%	45%	8.99% (active)	3.75% (active)	-16% (active)	8.81% (active)	-29.8% (active)	63.4%	18.7%	5.24% (active)	-24.9% (active)	-47.3% (active)	-49.5% (active)	42.1%	14.3%	32.6%	-40% (active)	-16.8% (active)	5.79% (active)
CCCC1(CC(=O)O)OCCc2c1[nH]c1ccccc21 (stereo not given)	93.4%	98.4%	109%	107%	109%	37.2%	99.3%	103%	229%	114%	156%	98.8%	103%	100%	103%	102%	112%	103%	112%	107%
COc1ccc(OC)c(/C=C/c2nc(SC)n(-c3ccc(Cl)cc3)n2)c1	59.7%	70.9%	73.3%	90.3%	85.2%	81.6%	64.8%	86.8%	78.1%	93.9%	30.7%	44.8%	91.7%	59.7%	91.7%	46.8%	88.5%	87.3%	60%	58.9%
Cc1ccc(S(=O)(=O)OCCN(CCOS(=O)(=O)c2ccc(C)cc2)c2c[nH]c(=O)[nH]c2=O)cc1	108%	99.2%	105%	108%	114%	125%	101%	112%	115%	124%	105%	117%	109%	106%	108%	112%	96.4%	91.4%	105%	99.7%
COc1ccc(C(=O)/C=C/c2cc(-c3cc(OC)c(OC)c(OC)c3)n[nH]2)cc1	87.3%	53.3%	-6.79% (active)	17.6%	2.79% (active)	-0.12% (active)	34.5%	10.4%	30.5%	26.3%	5.85% (active)	69%	38.5%	30.1%	31.2%	-23.8% (active)	-25.6% (active)	70.8%	54.6%	8.52% (active)
CCOCCOCCOCCOCCOCCOCCOCCOCCOCCO (tested in a mixture with another compound)	7.79% (active)	28.2%	51.4%	24.4%	12.9%	-66.5% (active)	14%	39.3%	-89.7% (active)	28.1%	4.03% (active)	0.836% (active)	10.5%	37.3%	21.8%	-29.2% (active)	-10.1% (active)	-7.19% (active)	10.8%	22.1%
CCOC(=O)C(=Cc1ccc(Br)cc1)C(=O)OCC	17.6%	-33.6% (active)	39%	0.525% (active)	22.4%	-65.1% (active)	-25.6% (active)	-79% (active)	-70.5% (active)	6.17% (active)	0.625% (active)	-49.5% (active)	4.72% (active)	-75% (active)	-6.93% (active)	38.3%	8.53% (active)	-37.8% (active)	-22% (active)	-42.1% (active)
CSc1nn(-c2ccccc2)c2ncnc(Oc3ccc(C)cc3)c12	91.8%	81.4%	82%	67.5%	91%	75.5%	80%	65.4%	113%	105%	88.9%	91.6%	66.9%	68.9%	90.7%	93.1%	94.5%	93%	90.5%	93.5%
CC(=O)c1nc2ccccc2n1CCN1CCN(C)CC1	46.2%	90.9%	31.9%	41%	13.1%	0.166% (active)	31.2%	78.6%	2.73% (active)	-3.03% (active)	15.3%	17.6%	42.9%	48%	48.1%	153%	35.3%	49.8%	20.5%	98.9%
CC[C@H](C)C(=O)O[C@H]1CCC=C2C=C[C@H](C)C(CCC3C[C@@H](O)CC(=O)O3)[C@H]21 (stereo not given in full)	64.4%	76.8%	44.6%	87%	92.9%	23%	97.2%	84.8%	89%	110%	71.5%	89.1%	2.32% (active)	70.2%	33.8%	8.14% (active)	85.8%	75.2%	61.7%	55.8%
Cc1nc2ccc(CN(C)c3ccc(C(=O)N[C@@H](CCC(=O)O)C(=O)O)s3)cc2c(=O)[nH]1	54.9%	56.1%	85.9%	28.6%	29.1%	71.9%	60%	18.3%	58.5%	52.6%	30.6%	60.7%	89.4%	31.8%	26.4%	22.9%	6.05% (active)	46.7%	21.8%	74.5%
Cc1cn(C2CCCCO2)c(=O)nc1NO (stereo not given)	93.4%	115%	110%	110%	107%	104%	104%	103%	120%	113%	101%	137%	106%	119%	103%	106%	96.1%	106%	113%	100%
O=C1/C(=C/c2ccc([N+](=O)[O-])o2)Oc2ccccc21	-8.25% (active)	23.9%	91.6%	62.2%	31.8%	-79.6% (active)	62.5%	-38.5% (active)	-66% (active)	-8.6% (active)	1.24% (active)	-40.6% (active)	-17.3% (active)	-74.9% (active)	-10.8% (active)	79.2%	-40.7% (active)	-8.85% (active)	13.8%	1.63% (active)
COc1ccc(-n2c(SCc3cc(OC)c(OC)c(OC)c3)nc3ccc(C)cc3c2=O)cc1	69.2%	73.4%	80.3%	65.2%	73.8%	39.4%	51%	84.1%	32.7%	94.9%	16.9%	59.7%	59.8%	52.8%	80.6%	51.4%	77.7%	77.3%	53.8%	33.6%
